Experimental data from PubChem BioAssay.
Activity calls are given as the source filed them.

Key:
[1] = test system: PRMT1 (protein arginine N-methyltransferase 1); experiment: small molecules binding arginine methyltransferase PRMT1 – biochemical, small-molecule microarray, 635 nm fluorescence, primary screen (AID 1088); details: higher = more signal;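 note: binding of Prmt1 protein to compounds spotted on small-molecule microarray slides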
[2] = growth effects on S. cerevisiae YJM789 – YJM789 clinical isolate, OD600, 24 h, basal, primary screen (AID 1089); details: higher = more signal, called active from +8 up or from −8 down;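 note: growth of clinical yeast isolate S. cerevisiae YJM 789 seeded 1000 cells per well; test concentration not given here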
[3] = S. pombe growth modifiers, basal conditions – strain 972, OD600, 24 h, no modulator, primary screen (AID 1090);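 note: basal condition with compound alone and no growth modifier present; test concentration not given here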; details: S. pombe 972 growth, higher = more signal, called active from +8 up or from −8 down
[4] = budding yeast growth modifiers under rapamycin – strain BY4716, OD600, 96 h, primary screen (AID 1091); note: test concentration not given here; details: S. cerevisiae BY4716 + rapamycin, higher = more signal, called active from +8 up or from −8 down
[5] = biological target: Torsin-1A-interacting protein 2 (Homo sapiens) (UniProt Q8NFQ8); experiment: small molecules binding lysate-expressed LULL1 – cell lysate, human LULL1 lysate, 635/667 nm fluorescence, primary screen (AID 1092); details: small-molecule microarray, hLULL1 lysate binding, 635 nm fluorescence; higher = more signal;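 note: probe is lysate of COS7 cells overexpressing human LULL1; score merges per-feature 667 nm fluorescence with signal-to-noise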
Torsin-1A-interacting protein 2 (Homo sapiens), sequence (Q8NFQ8 whole entry, looked up): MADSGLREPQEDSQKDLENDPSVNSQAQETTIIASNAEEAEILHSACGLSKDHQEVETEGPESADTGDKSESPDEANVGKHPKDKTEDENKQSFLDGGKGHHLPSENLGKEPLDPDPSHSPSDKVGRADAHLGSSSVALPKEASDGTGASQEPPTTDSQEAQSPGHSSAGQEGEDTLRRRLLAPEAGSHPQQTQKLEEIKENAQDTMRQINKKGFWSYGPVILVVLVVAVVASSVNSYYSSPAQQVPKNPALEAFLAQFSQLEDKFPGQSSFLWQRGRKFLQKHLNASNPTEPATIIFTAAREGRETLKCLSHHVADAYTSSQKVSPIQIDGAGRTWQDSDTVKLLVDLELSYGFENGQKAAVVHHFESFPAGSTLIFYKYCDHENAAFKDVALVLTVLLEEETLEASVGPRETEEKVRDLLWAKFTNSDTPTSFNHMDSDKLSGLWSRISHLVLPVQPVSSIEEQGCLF

[6] = optical density change of DRC41 E. coli – strain DRC41, OD650, 24 h, E. coli filamentation project, primary screen (AID 1093);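 note: MC1000 strain lacking acrAB efflux and sulA so SOS filamentation is blocked; test concentration not given here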; details: E. coli DRC41 growth, higher = more signal, called active from +8 up or from −8 down
[7] = probe aLefty2 binding to arrayed compounds – biochemical, biotinylated probe, 635/667 nm fluorescence, primary screen (AID 1094); details: small-molecule microarray, higher = more signal;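 note: score merges spot fluorescence near 667 nm with spot signal-to-noise ratio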
[8] = test system: Noggin (protein binding on small-molecule microarray); experiment: small molecules binding Noggin protein – biochemical, 635/667 nm fluorescence, primary screen (AID 1095); details: 635 nm fluorescence, higher = more signal;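 note: score merges 667 nm feature fluorescence with signal to noise over triplicate slides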
[9] = biological target: Neurogenic locus notch homolog protein 3 (Homo sapiens) (UniProt Q9UM47); experiment: small molecules binding NOTCH3 protein – biochemical, 635/667 nm fluorescence, primary screen (AID 1096); details: small-molecule microarray, 635 nm fluorescence, higher = more signal
Neurogenic locus notch homolog protein 3 (Homo sapiens), sequence (Q9UM47 whole entry, looked up): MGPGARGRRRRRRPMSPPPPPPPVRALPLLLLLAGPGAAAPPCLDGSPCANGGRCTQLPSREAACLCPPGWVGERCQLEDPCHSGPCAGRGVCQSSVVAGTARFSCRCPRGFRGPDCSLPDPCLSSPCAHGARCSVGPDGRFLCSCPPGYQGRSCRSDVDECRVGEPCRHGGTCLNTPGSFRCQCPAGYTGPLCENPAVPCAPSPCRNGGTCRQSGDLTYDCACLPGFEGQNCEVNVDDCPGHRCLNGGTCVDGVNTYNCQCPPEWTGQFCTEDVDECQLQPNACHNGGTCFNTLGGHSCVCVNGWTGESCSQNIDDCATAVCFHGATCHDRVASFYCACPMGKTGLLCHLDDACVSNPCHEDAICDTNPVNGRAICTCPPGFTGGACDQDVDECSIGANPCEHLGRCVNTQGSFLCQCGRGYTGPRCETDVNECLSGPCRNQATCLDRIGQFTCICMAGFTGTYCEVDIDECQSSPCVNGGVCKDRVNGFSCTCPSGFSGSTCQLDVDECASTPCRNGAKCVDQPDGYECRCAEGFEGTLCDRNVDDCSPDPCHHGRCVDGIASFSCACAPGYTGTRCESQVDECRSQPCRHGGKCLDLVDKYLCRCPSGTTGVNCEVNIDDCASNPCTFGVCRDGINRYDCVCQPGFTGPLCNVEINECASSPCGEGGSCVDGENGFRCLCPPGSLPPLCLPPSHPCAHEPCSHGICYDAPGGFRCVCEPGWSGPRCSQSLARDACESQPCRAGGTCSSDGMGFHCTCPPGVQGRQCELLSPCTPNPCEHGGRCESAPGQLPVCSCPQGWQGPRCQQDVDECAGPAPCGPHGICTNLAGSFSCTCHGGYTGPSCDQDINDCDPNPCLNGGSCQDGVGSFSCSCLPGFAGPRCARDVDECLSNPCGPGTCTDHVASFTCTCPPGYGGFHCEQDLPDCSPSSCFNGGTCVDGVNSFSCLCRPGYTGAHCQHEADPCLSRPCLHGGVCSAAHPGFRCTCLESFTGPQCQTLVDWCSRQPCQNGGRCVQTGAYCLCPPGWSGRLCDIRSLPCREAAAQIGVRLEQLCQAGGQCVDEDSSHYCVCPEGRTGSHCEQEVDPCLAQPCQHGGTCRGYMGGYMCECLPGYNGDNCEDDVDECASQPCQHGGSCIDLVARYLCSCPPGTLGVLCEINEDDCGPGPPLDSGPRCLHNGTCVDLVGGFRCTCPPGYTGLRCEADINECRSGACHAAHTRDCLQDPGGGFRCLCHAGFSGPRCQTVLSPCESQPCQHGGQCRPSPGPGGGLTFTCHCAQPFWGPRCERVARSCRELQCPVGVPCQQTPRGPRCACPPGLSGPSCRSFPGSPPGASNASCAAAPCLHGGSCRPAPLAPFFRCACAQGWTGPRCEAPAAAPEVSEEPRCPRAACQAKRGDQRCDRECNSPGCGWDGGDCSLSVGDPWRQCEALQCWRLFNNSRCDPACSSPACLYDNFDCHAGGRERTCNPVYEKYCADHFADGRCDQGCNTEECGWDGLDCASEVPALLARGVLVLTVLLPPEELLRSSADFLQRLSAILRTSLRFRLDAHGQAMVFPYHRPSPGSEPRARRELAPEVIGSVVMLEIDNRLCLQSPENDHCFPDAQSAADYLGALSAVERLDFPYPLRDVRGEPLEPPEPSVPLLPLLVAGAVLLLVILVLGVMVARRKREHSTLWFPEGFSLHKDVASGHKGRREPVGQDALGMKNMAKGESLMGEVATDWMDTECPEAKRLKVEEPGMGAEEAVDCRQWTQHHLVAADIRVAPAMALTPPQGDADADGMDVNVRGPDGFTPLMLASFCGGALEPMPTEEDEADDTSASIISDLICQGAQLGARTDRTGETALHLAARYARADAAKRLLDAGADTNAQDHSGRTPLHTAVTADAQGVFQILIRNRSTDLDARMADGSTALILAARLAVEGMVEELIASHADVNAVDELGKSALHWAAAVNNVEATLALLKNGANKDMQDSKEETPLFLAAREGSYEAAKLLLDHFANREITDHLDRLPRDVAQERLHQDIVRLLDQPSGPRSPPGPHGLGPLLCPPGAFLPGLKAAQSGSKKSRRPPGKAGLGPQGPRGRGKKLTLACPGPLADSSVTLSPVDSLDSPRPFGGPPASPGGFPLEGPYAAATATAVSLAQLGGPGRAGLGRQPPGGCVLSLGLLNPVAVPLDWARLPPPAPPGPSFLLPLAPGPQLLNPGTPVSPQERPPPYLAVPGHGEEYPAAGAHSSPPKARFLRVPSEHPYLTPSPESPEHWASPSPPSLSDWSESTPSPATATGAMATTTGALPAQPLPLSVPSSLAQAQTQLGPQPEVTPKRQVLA

[10] = probe aEGFR binding to arrayed compounds – biochemical, biotinylated probe, 635/667 nm fluorescence, primary screen (AID 1097); details: small-molecule microarray, higher = more signal;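 note: probe is a biotinylated anti-EGFR antibody binding compounds printed on slides; score combines fluorescence near 667 nm and signal to noise of each spot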
[11] = test system: Plasmodium falciparum Sir2 (PF13_0152, Sir2A); experiment: Plasmodium falciparum Sir2A binding compounds – biochemical, small-molecule microarray, 635 nm fluorescence, primary screen (AID 1098); details: fluorescence 635 nm, higher = more signal;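 note: score merges spot fluorescence intensity with its signal-to-noise ratio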
[12] = probe aDKK1 binding to arrayed compounds – biochemical, biotinylated probe, 635/667 nm fluorescence, primary screen (AID 1099); details: small-molecule microarray, higher = more signal;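 note: score merges 667nm spot fluorescence with signal to noise across triplicate slides; reference of the scale not given here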
[13] = probe aCHRDL2 binding to arrayed compounds – biochemical, biotinylated probe, 635/667 nm fluorescence, primary screen (AID 1100); details: small-molecule microarray, higher = more signal
[14] = change in splice reporter luminescence, either direction, cell-based, HEK293, spliceosome inhibition project, primary screen (AID 1101); details: HEK293 splicing luciferase reporter, 24 h, higher = more signal, called active from +8 up or from −8 down;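 note: HEK293 cells carrying a splicing-competent luciferase reporter gene; test concentration not given here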
[15] = biological target: Fibroblast growth factor 10 (Homo sapiens) (UniProt O15520); experiment: compounds binding fibroblast growth factor 10 – biochemical, small-molecule microarray, 635 nm fluorescence, primary screen (AID 1102); details: FGF10 binding, fluorescence 635 nm, higher = more signal
Fibroblast growth factor 10 (Homo sapiens), sequence (O15520 whole entry, looked up): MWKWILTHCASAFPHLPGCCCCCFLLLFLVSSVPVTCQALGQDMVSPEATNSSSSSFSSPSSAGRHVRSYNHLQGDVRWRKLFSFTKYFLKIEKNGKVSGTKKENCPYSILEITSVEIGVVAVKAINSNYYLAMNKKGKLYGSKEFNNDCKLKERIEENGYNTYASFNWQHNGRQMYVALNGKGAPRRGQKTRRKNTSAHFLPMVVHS

[16] = test system: glycogen synthase kinase-3 (GSK3A per assay name; protocol says GSK3B); experiment: compounds binding glycogen synthase kinase-3 – biochemical, small-molecule microarray, 635 nm fluorescence, GSK3A, primary screen (AID 1103); details: fluorescence 635 nm, higher = more signal; note: the record names both GSK3A and GSK3B
[17] = biological target: Epidermal growth factor receptor (Homo sapiens) (UniProt P00533); experiment: compounds binding epidermal growth factor receptor – biochemical, small-molecule microarray, 635 nm fluorescence, primary screen (AID 1104); details: EGFR binding, higher = more signal;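 note: score merges 667 nm emission intensity with spot signal to noise over triplicate slides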
Epidermal growth factor receptor (Homo sapiens), sequence (P00533 whole entry, looked up): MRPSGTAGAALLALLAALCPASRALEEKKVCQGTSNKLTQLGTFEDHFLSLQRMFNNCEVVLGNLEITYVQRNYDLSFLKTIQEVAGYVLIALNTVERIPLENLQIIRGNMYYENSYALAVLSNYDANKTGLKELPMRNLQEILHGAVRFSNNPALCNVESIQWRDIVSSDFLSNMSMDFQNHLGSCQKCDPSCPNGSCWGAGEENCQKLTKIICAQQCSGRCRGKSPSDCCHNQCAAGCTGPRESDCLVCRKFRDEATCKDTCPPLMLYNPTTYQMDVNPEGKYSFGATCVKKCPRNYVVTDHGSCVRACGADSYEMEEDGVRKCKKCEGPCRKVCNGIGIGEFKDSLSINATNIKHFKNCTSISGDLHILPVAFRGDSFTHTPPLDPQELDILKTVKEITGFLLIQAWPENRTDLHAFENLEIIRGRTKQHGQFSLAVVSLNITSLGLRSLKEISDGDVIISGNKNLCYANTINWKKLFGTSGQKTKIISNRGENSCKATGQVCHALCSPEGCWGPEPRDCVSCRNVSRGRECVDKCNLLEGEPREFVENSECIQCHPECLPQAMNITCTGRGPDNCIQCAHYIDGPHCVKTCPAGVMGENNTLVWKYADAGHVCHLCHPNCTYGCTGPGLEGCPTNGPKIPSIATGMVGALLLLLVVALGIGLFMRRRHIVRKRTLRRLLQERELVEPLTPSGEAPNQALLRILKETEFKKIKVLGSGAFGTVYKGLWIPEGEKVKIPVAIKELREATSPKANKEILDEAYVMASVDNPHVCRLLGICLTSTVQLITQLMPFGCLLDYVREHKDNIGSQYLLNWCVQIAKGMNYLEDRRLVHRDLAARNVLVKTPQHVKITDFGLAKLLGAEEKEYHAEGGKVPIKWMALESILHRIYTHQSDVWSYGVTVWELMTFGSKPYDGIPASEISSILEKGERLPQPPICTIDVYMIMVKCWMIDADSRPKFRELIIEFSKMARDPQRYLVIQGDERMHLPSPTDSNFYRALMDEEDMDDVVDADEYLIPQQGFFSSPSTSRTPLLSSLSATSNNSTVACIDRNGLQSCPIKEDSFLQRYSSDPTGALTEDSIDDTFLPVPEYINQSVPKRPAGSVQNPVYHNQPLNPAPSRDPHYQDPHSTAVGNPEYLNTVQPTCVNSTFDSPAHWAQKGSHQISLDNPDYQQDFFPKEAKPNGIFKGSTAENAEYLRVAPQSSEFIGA

[18] = biological target: Follistatin-related protein 3 (Homo sapiens) (UniProt O95633); experiment: compounds binding follistatin-related protein 3 – biochemical, small-molecule microarray, 635 nm fluorescence, primary screen (AID 1105); details: FSTL3 binding, higher = more signal;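 note: score merges emission near 667 nm and signal to noise per printed spot across three slides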
Follistatin-related protein 3 (Homo sapiens), sequence (O95633 whole entry, looked up): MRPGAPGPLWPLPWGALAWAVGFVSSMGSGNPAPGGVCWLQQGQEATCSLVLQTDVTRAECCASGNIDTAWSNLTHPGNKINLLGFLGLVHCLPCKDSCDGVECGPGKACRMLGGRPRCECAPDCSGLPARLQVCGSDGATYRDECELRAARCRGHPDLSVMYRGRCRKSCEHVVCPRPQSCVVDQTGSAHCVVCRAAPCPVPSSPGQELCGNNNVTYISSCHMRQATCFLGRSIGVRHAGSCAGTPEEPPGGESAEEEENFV

[19] = biological target: Dickkopf-related protein 1 (Homo sapiens) (UniProt O94907); experiment: small molecules binding DKK1 protein – biochemical, small-molecule microarray, 635 nm fluorescence scan, primary screen (AID 1106); details: higher = more signal;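 note: score merges emission near 667 nm with signal to noise over three replicate slides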
Dickkopf-related protein 1 (Homo sapiens), sequence (O94907 whole entry, looked up): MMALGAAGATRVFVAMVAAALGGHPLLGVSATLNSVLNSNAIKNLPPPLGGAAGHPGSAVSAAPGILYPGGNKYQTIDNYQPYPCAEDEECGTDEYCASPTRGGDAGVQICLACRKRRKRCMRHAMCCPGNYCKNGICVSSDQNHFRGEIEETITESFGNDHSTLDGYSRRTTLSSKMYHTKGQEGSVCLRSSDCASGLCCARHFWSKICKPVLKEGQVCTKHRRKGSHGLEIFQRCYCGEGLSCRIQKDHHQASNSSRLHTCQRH

[20] = test system: Inhibin beta A chain (activin A); experiment: small molecules binding activin A – biochemical, small-molecule microarray, 635 nm fluorescence scan, primary screen (AID 1107); details: INHBA, higher = more signal;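 note: mouse activin A protein probed at 4.33 µg/mL on printed slides; score merges bound-protein fluorescence near 667 nm with spot signal-to-noise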

SMILES | composite z-score [1] | z-score [2] | z-score [3] | z-score [4] | composite z-score [5] | z-score [6] | composite z-score [7] | composite z-score [8] | composite z-score [9] | composite z-score [10] | composite z-score [11] | composite z-score [12] | composite z-score [13] | z-score [14] | composite z-score [15] | composite z-score [16] | composite z-score [17] | composite z-score [18] | composite z-score [19] | composite z-score [20]
O=c1n(Cc2cc3c(cc2Cl)OCO3)c(=O)n2n1CC[C@@H]1C(=NOCc3ccccc3)[C@H]3O[C@H]3[C@@H](O)[C@@H]12 | 0.499 | -1.97 (inactive) | -1.25 (inactive) | -0.756 (inactive) | -0.056 | -0.363 (inactive) | -0.0963 | 0.498 | 0.68 | -0.0371 | 0.172 | 0.87 | -0.546 | -1 (inactive) | 0.531 | 0.432 | 0.452 | 0.587 | 0.669 | 0.111
CCCNC(=O)OC[C@H]1O[C@H](c2ccccc2)C=C[C@@H]1Oc1ccc(OC)cc1 | -0.0125 | -0.325 (inactive) | -0.423 (inactive) | 0.0199 (inactive) | 0.361 | 0.806 (inactive) | -0.0916 | -0.234 | -0.124 | -0.146 | -0.361 | -0.377 | -0.396 | -0.0906 (inactive) | 0.0708 | -0.0811 | 0.424 | 0.108 | -0.0332 | -0.339
CCCCC#C[C@@H]1C=C[C@H](Oc2cc(OC)c(OC)c(OC)c2)[C@@H](COC(=O)OCC)O1 | 0.314 | 0.635 (inactive) | -2.19 (inactive) | 0.398 (inactive) | -0.16 | 0.934 (inactive) | -0.209 | 0.229 | -0.208 | -0.162 | 0.589 | -0.328 | -0.619 | -0.696 (inactive) | 0.306 | -0.682 | 0.0389 | -0.203 | 0.514 | 0.444
COC(=O)CC=C[C@H](C)[C@@H](OCc1cccc(Br)c1)[C@@H](C)[C@H](OC)C1CCCCC1 | -0.0514 | 0.738 (inactive) | -1.28 (inactive) | 0.99 (inactive) | -0.412 | 0.276 (inactive) | -0.166 | 0.32 | -1 | -0.237 | 0.242 | -0.462 | -0.233 | -0.256 (inactive) | -0.0117 | -1.16 | 0.153 | -0.449 | 0.515 | 1.34
CCOC(=O)NN=C1C[C@@H](O)[C@@H](O)[C@@H]2[C@@H]3C(=O)N(C(C)(C)C)C(=O)[C@@H]3CC[C@H]12 | -0.247 | 0.438 (inactive) | 0.277 (inactive) | -0.397 (inactive) | -0.3 | 0.443 (inactive) | -0.101 | 0.708 | 0.235 | 0.039 | 0.217 | 0.0171 | -0.398 | -0.626 (inactive) | 0.338 | 0.666 | 0.705 | 0.635 | 0.739 | 0.103
CC(CCN1CCCc2nc(C)c(C)cc21)=NOC(C)CN1CCCCc2nc(C)c(C)cc21 (stereo not given) | 1.49 | -0.415 (inactive) | 0.435 (inactive) | 0.837 (inactive) | 1.22 | 0.597 (inactive) | 0.0012 | 0.923 | 1.08 | 0.406 | 1.16 | 0.0616 | -0.271 | 0.322 (inactive) | 1.14 | 1.28 | 1.2 | 1.42 | 1.18 | 1.43
C=COC[C@@H]1CN2[C@@H](CC[C@@H](C)[C@@H]2c2ccc(Br)cc2)C(=O)O1 | 0.217 | -0.872 (inactive) | -17.1 (active) | -0.61 (inactive) | 0.0749 | -0.756 (inactive) | -0.0769 | -0.0482 | -0.906 | -0.267 | 0.0845 | -0.319 | -0.0905 | -0.589 (inactive) | -0.472 | -0.413 | -0.46 | -0.46 | -0.0521 | 1.47
O=C1C[C@@H](O)[C@@H](O)[C@@H]2[C@@H]3C(=O)N(c4cccc(Oc5ccccc5)c4)C(=O)[C@@H]3CC[C@H]12 | -0.129 | 0.157 (inactive) | 0.462 (inactive) | 0.469 (inactive) | 0.685 | 0.378 (inactive) | -0.156 | 0.292 | 1.02 | -0.145 | 0.326 | -0.18 | -0.709 | 0.218 (inactive) | 0.595 | 0.572 | 0.573 | 0.814 | 0.846 | -0.173
COC(=O)CC=C[C@@H](C)[C@@H](C=NO[C@@H](C)c1cc(-c2c(C)cc(C)cc2C)no1)NS(=O)(=O)c1ccc(C)cc1 | -0.84 | -0.0649 (inactive) | 0.679 (inactive) | 0.905 (inactive) | -0.227 | -0.881 (inactive) | 0.0221 | -2.2 | -2.03 | -0.224 | -0.775 | 0.437 | 0.969 | -1.4 (inactive) | -1.93 | -1.46 | -1.16 | -1.83 | -2.26 | 0.178
CC(CCN1CCCCc2nc(C)c(C)cc21)=NO[C@H](C)c1cn([C@H](CO)Cc2ccccc2)nn1 | 1.1 | -0.585 (inactive) | 0.446 (inactive) | -0.382 (inactive) | 0.592 | -0.425 (inactive) | 0.0345 | 0.196 | 0.108 | -0.026 | 0.79 | -0.0963 | -0.65 | 0.339 (inactive) | 0.383 | -0.393 | 0.773 | 1.25 | 0.885 | 1.15
